Drawing on the supplement of paper PMC6411743, this text covers NP40-soluble protein abundance for 15 targets.

± gives the standard deviation of the averaged measurements. Targets with the largest changes are over-represented here; the source holds about 6,200 in all.

Compound in this experiment: Nc1ncnc2c1ncn2[C@@H]1O[C@H](COP(=O)(O)OP(=O)(O)NP(=O)(O)O)[C@@H](O)[C@H]1O [adenylyl imidodiphosphate]
The experiment is described as follows: NP40-soluble protein abundance relative to vehicle (solubility fold change) (ratio); higher = more soluble protein in presence of AMP-PNP. In outline: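 Jurkat crude lysate (Dounce-homogenised) was treated with eight concentrations from 0.1 to 10 mM for 10 min at room temperature, then 3 min at 37 °C. It was solubilised with 0.8% NP40 and benzonase (60 min, 4 °C) and ultracentrifuged, and the supernatant was TMT-labelled for LC-MS/MS. Intensities were vsn-normalised, and the value is the fold change against the NP40-processed vehicle per replicate, from three independent experiments.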

Sequence of UniProt O43765 (O43765 whole entry): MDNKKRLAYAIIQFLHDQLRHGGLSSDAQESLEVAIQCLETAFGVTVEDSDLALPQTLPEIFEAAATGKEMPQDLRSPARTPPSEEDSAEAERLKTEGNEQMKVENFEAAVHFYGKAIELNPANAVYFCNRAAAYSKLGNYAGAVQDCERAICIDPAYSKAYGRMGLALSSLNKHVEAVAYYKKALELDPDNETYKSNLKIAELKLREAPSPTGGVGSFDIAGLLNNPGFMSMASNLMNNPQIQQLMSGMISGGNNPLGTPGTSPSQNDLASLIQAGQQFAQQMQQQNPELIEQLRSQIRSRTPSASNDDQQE
Sequence of UniProt Q92800 (Q92800 whole entry, one chain of several): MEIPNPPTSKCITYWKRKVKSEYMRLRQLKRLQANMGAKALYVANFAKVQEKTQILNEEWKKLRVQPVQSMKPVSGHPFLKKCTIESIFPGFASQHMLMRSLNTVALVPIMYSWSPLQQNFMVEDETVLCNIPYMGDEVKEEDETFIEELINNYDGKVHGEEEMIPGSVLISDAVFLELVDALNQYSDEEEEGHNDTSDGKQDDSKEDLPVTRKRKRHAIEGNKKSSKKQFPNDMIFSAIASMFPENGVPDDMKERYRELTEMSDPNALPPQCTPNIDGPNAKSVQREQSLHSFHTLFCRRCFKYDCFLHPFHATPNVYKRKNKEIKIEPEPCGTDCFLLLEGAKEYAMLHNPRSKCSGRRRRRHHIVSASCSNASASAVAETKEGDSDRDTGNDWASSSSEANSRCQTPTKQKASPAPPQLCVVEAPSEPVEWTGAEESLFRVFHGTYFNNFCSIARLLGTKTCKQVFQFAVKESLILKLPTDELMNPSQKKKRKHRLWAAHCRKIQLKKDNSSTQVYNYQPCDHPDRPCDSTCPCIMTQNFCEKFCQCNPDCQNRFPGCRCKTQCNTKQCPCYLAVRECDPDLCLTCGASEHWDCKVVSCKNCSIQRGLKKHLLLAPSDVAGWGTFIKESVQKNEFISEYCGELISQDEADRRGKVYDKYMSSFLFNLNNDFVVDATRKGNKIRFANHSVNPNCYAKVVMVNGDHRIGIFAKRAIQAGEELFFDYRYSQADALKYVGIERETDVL
Sequence of UniProt B0I1T2 (B0I1T2 whole entry): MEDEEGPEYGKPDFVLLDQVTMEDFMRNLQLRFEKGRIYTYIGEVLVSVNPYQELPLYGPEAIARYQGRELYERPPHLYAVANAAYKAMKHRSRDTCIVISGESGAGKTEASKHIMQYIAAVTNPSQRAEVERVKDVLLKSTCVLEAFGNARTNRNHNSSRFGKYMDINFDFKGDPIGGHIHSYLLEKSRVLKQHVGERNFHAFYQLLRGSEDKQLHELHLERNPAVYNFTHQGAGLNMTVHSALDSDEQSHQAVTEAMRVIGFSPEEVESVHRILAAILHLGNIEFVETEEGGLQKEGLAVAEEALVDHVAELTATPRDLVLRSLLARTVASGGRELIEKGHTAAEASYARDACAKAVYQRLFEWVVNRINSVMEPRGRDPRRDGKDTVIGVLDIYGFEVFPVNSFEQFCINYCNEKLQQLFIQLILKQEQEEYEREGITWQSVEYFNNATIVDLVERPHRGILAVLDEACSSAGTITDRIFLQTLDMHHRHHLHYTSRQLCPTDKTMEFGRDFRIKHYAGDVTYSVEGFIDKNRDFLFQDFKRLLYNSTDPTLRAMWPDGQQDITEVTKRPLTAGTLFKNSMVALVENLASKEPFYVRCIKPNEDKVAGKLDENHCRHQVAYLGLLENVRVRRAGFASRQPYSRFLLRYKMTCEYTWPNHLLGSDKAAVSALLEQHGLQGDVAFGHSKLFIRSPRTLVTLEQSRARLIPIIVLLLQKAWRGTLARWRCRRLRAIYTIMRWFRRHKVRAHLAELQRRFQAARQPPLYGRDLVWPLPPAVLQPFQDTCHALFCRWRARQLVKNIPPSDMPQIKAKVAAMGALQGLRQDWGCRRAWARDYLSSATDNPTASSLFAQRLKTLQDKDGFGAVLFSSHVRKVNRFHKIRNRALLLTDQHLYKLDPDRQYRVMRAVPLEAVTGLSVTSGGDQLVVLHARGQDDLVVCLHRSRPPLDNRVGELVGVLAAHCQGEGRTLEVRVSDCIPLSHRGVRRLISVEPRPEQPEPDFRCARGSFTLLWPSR
Sequence of UniProt P98171 (P98171 whole entry, one chain of several): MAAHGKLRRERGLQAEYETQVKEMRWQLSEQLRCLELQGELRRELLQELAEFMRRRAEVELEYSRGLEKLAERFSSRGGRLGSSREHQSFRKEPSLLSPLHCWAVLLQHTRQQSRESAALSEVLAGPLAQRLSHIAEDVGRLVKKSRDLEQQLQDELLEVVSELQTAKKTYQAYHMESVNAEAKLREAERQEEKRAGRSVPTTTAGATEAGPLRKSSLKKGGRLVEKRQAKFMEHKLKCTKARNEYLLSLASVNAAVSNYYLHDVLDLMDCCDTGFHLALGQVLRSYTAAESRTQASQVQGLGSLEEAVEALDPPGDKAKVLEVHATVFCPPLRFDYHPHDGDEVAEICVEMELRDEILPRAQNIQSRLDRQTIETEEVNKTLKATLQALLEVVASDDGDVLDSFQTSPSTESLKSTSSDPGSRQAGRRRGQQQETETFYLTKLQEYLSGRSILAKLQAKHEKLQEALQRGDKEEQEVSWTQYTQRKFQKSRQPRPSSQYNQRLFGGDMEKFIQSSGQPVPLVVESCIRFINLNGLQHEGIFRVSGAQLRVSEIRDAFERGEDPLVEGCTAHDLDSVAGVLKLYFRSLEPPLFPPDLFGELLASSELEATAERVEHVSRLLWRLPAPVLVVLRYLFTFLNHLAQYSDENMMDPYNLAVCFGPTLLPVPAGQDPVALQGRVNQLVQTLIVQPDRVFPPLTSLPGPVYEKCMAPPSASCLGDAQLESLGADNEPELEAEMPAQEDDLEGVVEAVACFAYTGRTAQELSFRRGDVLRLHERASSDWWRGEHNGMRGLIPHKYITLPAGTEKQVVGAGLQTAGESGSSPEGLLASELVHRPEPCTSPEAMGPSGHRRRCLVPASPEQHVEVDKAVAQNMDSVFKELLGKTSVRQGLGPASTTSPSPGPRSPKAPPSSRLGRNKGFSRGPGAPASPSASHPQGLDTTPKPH
Sequence of UniProt P35236 (P35236 whole entry, one chain of several): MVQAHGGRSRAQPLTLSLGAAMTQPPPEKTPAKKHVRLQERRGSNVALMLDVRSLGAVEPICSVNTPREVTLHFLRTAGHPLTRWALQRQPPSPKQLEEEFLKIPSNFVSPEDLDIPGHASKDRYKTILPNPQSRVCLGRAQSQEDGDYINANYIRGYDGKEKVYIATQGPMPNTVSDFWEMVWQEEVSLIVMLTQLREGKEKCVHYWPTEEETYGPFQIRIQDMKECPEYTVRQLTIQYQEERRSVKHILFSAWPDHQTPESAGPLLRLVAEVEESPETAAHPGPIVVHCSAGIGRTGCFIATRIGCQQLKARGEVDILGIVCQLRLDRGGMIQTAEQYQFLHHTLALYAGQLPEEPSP
Sequence of UniProt P43243 (P43243 whole entry, one chain of several): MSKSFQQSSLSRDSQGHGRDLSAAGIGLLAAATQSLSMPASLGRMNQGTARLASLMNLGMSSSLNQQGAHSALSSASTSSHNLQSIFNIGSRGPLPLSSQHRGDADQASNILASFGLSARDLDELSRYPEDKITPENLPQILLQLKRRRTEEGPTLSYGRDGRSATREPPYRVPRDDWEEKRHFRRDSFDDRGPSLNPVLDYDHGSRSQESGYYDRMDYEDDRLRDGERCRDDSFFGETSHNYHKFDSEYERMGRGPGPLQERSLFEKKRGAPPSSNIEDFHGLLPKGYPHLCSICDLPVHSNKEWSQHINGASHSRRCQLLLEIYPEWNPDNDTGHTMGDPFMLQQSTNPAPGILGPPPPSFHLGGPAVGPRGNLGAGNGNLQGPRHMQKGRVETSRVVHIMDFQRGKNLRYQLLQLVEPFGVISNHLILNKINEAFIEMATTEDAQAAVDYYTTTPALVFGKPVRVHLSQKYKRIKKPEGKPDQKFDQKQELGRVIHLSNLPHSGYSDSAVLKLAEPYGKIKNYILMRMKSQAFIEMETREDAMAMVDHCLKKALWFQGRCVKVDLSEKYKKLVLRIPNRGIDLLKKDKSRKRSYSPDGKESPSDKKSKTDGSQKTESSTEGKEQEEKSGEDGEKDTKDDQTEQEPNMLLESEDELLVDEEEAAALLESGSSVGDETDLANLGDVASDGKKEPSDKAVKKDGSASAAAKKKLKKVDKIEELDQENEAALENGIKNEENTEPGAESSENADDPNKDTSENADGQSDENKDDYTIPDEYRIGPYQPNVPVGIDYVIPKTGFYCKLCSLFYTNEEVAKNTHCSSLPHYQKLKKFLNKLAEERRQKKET
Sequence of UniProt P49585 (P49585 whole entry, one chain of several): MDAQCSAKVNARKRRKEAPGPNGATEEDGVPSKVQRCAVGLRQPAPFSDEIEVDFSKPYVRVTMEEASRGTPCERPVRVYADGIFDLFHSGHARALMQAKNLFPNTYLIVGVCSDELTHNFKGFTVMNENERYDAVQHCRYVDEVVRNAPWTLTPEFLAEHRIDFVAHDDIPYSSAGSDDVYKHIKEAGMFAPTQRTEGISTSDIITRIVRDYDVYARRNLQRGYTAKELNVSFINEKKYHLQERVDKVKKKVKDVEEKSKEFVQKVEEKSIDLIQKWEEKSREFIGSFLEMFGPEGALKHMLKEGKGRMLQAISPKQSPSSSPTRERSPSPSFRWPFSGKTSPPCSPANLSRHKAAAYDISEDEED
Sequence of UniProt Q96FZ2 (Q96FZ2 whole entry, one chain of several): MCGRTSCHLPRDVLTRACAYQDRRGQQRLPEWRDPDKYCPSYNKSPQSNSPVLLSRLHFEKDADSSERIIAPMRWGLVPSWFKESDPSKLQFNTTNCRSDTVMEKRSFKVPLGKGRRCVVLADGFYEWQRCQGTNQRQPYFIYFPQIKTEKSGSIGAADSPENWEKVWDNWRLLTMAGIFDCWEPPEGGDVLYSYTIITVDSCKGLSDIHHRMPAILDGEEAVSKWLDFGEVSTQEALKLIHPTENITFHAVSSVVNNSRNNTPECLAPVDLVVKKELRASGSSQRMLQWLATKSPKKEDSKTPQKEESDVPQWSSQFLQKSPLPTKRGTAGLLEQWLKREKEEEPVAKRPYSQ

On to SGTA (UniProt O43765), for which the NP40-soluble protein abundance by setting is: (concentration: 1mM) 1.03 ± 0.052; (concentration: 2mM) 1.15 ± 0.079; (concentration: 4mM) 0.99 ± 0.03; (concentration: 6mM) 1.01 ± 0.037; (concentration: 8mM) 0.943 ± 0.054; (concentration: 10mM) 1.02 ± 0.085.

Consider H0YKD8|P46779 (UniProt P46779), for which the NP40-soluble protein abundance is, setting by setting: (concentration: 1mM) 1.05 ± 0.14; (concentration: 2mM) 1.02 ± 0.09; (concentration: 4mM) 1.01 ± 0.13; (concentration: 6mM) 0.993 ± 0.071; (concentration: 8mM) 0.919 ± 0.098; (concentration: 10mM) 1.05 ± 0.16.

Regarding MYO1G (UniProt B0I1T2), the NP40-soluble protein abundance runs as follows: (concentration: 1mM) 1.14 ± 0.074; (concentration: 2mM) 1.12 ± 0.11; (concentration: 4mM) 1.27 ± 0.22; (concentration: 6mM) 1.34 ± 0.3; (concentration: 8mM) 1.44 ± 0.43; (concentration: 10mM) 1.47 ± 0.46.

Turning to E7EMP6|Q96FZ2 (UniProt Q96FZ2), the NP40-soluble protein abundance by setting is: (concentration: 1mM) 1.06 ± 0.015; (concentration: 2mM) 1.01 ± 0.032; (concentration: 4mM) 1.04 ± 0.021; (concentration: 6mM) 0.9875 ± 0.0043; (concentration: 8mM) 1.01 ± 0.016; (concentration: 10mM) 1 ± 0.033.

“A0A0A0MSY9|Q92800|Q92800-2|Q92800-3|Q92800-4|Q92800-5 (UniProt Q92800)”: the NP40-soluble protein abundance worked out at 0.978 ± 0.017 (concentration: 1mM); 0.97 ± 0.022 (concentration: 2mM); 0.9794 ± 0.0047 (concentration: 4mM); 0.994 ± 0.016 (concentration: 6mM); 0.999 ± 0.019 (concentration: 8mM); 1.001 ± 0.0058 (concentration: 10mM).

For the target “E9PBG7|E9PF82|Q13557|Q13557-10|Q13557-11|Q13557-12|Q13557-3|Q13557-4|Q13557-5|Q13557-6|Q13557-8|Q13557-9 (UniProt Q13557)”, the NP40-soluble protein abundance amounted to 0.94 ± 0.026 (concentration: 1mM); 0.989 ± 0.049 (concentration: 2mM); 0.903 ± 0.017 (concentration: 4mM); 0.89 ± 0.054 (concentration: 6mM); 0.878 ± 0.022 (concentration: 8mM); 0.88 ± 0.027 (concentration: 10mM).

“H7C5I3|J3KR55|P35236|P35236-2|P35236-3 (UniProt P35236)”: the NP40-soluble protein abundance by setting is: (concentration: 1mM) 0.978 ± 0.0098; (concentration: 2mM) 1.01 ± 0.021; (concentration: 4mM) 0.994 ± 0.037; (concentration: 6mM) 0.978 ± 0.011; (concentration: 8mM) 0.959 ± 0.018; (concentration: 10mM) 0.982 ± 0.033.

With “F8WCF9|G5E9E8|Q8N465|Q8N465-2|Q8N465-3 (UniProt Q8N465)”, the NP40-soluble protein abundance is 0.983 ± 0.03 (concentration: 1mM); 1.01 ± 0.012 (concentration: 2mM); 0.992 ± 0.01 (concentration: 4mM); 1.04 ± 0.035 (concentration: 6mM); 1.02 ± 0.032 (concentration: 8mM); 1.03 ± 0.02 (concentration: 10mM).

On to “H0YHA7|J3QQ67|Q07020|Q07020-2 (UniProt Q07020)”, for which the NP40-soluble protein abundance amounted to 1.02 ± 0.038 (concentration: 1mM); 0.9774 ± 0.0023 (concentration: 2mM); 1.01 ± 0.086 (concentration: 4mM); 0.9115 ± 0.0037 (concentration: 6mM); 0.766 ± 0.042 (concentration: 8mM); 1.04 ± 0.082 (concentration: 10mM).

As to K4DI93|Q13620-1 (UniProt Q13620), the NP40-soluble protein abundance reads like this: (concentration: 1mM) 0.991 ± 0.011; (concentration: 2mM) 0.936 ± 0.05; (concentration: 4mM) 0.9972 ± 0.0076; (concentration: 6mM) 0.992 ± 0.028; (concentration: 8mM) 1 ± 0.017; (concentration: 10mM) 0.995 ± 0.024.

Take ARPC2 (UniProt O15144): the NP40-soluble protein abundance is, setting by setting: (concentration: 1mM) 0.974 ± 0.033; (concentration: 2mM) 0.896 ± 0.11; (concentration: 4mM) 0.937 ± 0.023; (concentration: 6mM) 0.976 ± 0.031; (concentration: 8mM) 0.994 ± 0.046; (concentration: 10mM) 0.957 ± 0.048.

Take “C9JEJ2|H7BZN1|P49585|C9J050 (UniProt P49585)”: the NP40-soluble protein abundance (concentration: 1mM) came to 1.01 ± 0.028; the NP40-soluble protein abundance (concentration: 2mM) is 1.02 ± 0.022; the NP40-soluble protein abundance (concentration: 4mM) was determined as 1.02 ± 0.015; the NP40-soluble protein abundance (concentration: 6mM) was 0.993 ± 0.027; the NP40-soluble protein abundance (concentration: 8mM) came to 1 ± 0.02; the NP40-soluble protein abundance (concentration: 10mM) was found to be 0.996 ± 0.01.

Consider A8MXP9|P43243 (UniProt P43243), for which the NP40-soluble protein abundance reads like this: (concentration: 1mM) 1.03 ± 0.033; (concentration: 2mM) 1.07 ± 0.016; (concentration: 4mM) 1.05 ± 0.016; (concentration: 6mM) 1.07 ± 0.042; (concentration: 8mM) 1.08 ± 0.025; (concentration: 10mM) 1.1 ± 0.028.

Turning to A0A0B4J220 (UniProt E9PRG8), the NP40-soluble protein abundance is 1.14 ± 0.051 (concentration: 1mM); 1.15 ± 0.057 (concentration: 2mM); 1.2 ± 0.045 (concentration: 4mM); 1.26 ± 0.1 (concentration: 6mM); 1.4 ± 0.053 (concentration: 8mM); 1.39 ± 0.046 (concentration: 10mM).

For the target E7EQN5|P98171|P98171-2 (UniProt P98171), the NP40-soluble protein abundance (concentration: 1mM) came out at 0.999 ± 0.013; the NP40-soluble protein abundance (concentration: 2mM) was determined as 0.997 ± 0.05; the NP40-soluble protein abundance (concentration: 4mM) is 1.02 ± 0.032; the NP40-soluble protein abundance (concentration: 6mM) is 1.03 ± 0.077; the NP40-soluble protein abundance (concentration: 8mM) worked out at 1.01 ± 0.056; the NP40-soluble protein abundance (concentration: 10mM) was determined as 1.04 ± 0.023.
